From PubChem BioAssay (NCI) come the findings set out here.

Values joined by “and” are separate entries in the source; they are usually repeats but may differ in a detail not shown here. Equal entries are not always repeated. Compounds without any hit were thinned out: in the full panel of roughly 79,000, 15% have a hit. A number with no mark means an inactive call. Active and inactive are the calls of the source. Rule as the data show it: active = growth inhibition above about 70%; inactive = the rest.

A short description of the assay: NCI Yeast Anticancer Drug Screen. Data for the mec2-1 strain (AID 157). The following applies: S. cerevisiae mec2-1 strain, active compounds read high. On the procedure:
Growth inhibition of yeast strains with defined genetic alterations is measured as a screen for potential anti-cancer activity. Selected strains with alterations in DNA damage repair or cell cycle control were exposed to compounds and growth inhibition was measured relative to vehicle treated controls. The strain used in this assay is mec2-1

[1] abbreviates: at 5.0 µM (retest, dose inferred, filed as 0.5).
Setting [2] is: at 50.0 µM (retest, dose inferred, filed as 5.0).

Consider `O=C(/C=C/C(Cl)(Cl)Cl)Nc1ccc(Cl)cc1`, for which the growth inhibition reads like this: under setting [1], 42%; under setting [2], 21%; (at 50.0 µM) 85% (active).

`COc1ccc2nc3c4c(nccc4c2c1)-c1ncccc1C3=O`: the growth inhibition by setting is: under setting [1], 31%; under setting [2], 98% (active); (at 50.0 µM) 87.5% (active).

As to `CC(/C=N/NC(N)=S)Cc1ccc(C(C)C)cc1` (stereo not given), the growth inhibition was 45% under setting [1], 74% (active) under setting [2] and 92.5% (active) (at 50.0 µM).

`O/N=C1\c2ccccc2-c2ccc(F)cc21`: the growth inhibition runs as follows: under setting [1], 7%; under setting [2], 73% (active); (at 50.0 µM) 84.2% (active).

Take `CN1CCc2cc3c(c4c2C1C(O)c1ccccc1-4)OCO3` (stereo not given): the growth inhibition under setting [1] was 12%, the growth inhibition under setting [2] is 9% and the growth inhibition (at 50.0 µM) was 17.7%.

For `S=c1sc2ccccc2n1CCNc1ccccc1`, the growth inhibition is -3% under setting [1] and 73% (active) under setting [2].

Regarding `COc1cc(NC(=O)C2=C(C)NC(C)=C(C(=O)Nc3cc(OC)c(Cl)cc3OC)C2c2cccc([N+](=O)[O-])c2)c(OC)cc1Cl`, the growth inhibition was 5% under setting [1], 97% (active) under setting [2] and 76.3% (active) (at 50.0 µM).

In the case of `CC1(C)CCC[C@]2(C)[C@@H](C=O)C(C=O)=CC[C@@H]12`, the growth inhibition by setting is: under setting [1], 23%; under setting [2], 96% (active); (at 50.0 µM) 90.8% (active).

Regarding `[Cl-].[Rh+3].c1ccc(-c2ccnc3c2ccc2c(-c4ccccc4)ccnc23)cc1.c1ccc(-c2ccnc3c2ccc2c(-c4ccccc4)ccnc23)cc1.c1ccc(-c2ccnc3c2ccc2c(-c4ccccc4)ccnc23)cc1`, the growth inhibition is, setting by setting: under setting [1], -15%; under setting [2], 26%; (at 50.0 µM) 88.9% (active).

As to `NC(=S)N/N=C\c1nccc2c(C(F)(F)F)cccc12`, the growth inhibition by setting is: under setting [1], 2%; under setting [2], 96% (active); (at 50.0 µM) 91.4% (active).

For `CCN1CCCC(Nc2cc(C)nc(/N=C(/N)Nc3ccc(Cl)c(Cl)c3)n2)C1` (stereo not given), the growth inhibition reads like this: under setting [1], 32%; under setting [2], 98% (active); (at 50.0 µM) 92% (active).

With `CC(C)(C)CC(C)(C)c1ccc(OCCOCCSC(=N)N)cc1`, the growth inhibition reads like this: under setting [1], -3%; under setting [2], 100% (active); (at 50.0 µM) 47%.

For `CC1(c2cccs2)NC(=O)NC1=O` (stereo not given), where the note is “at 50.0 µM”, the growth inhibition was -6.2% and 9.05%.

Regarding `CC1CCOS(=O)O1` (stereo not given), the growth inhibition (at 50.0 µM) was -15% and 6.9%.

Take `C/C=C(\Br)C(=O)O`: the growth inhibition (at 50.0 µM) is -10.7% and -5.4%.

Take `CC(=O)N1CCN(C(C)=O)C2C1N(C(C)=O)CCN2C(C)=O` (stereo not given): the growth inhibition (at 50.0 µM) is -18.9% and -10.6%.

In the case of `COC1C(OC(C)=O)CC(=O)OC(C)C/C=C/C=C\C(O)C(C)CC(CC=O)C1OC1OC(C)C(OC2CC(C)(O)C(OC(=O)CC(C)C)C(C)O2)C(N(C)C)C1O` (stereo not given), the growth inhibition (at 50.0 µM) was -10.4% and -25.7%.
